The source made the active and inactive calls. Unless noted, the rule behind the calls is not given here.
Assays:
[1] = system: Wnt5a (protein binding on small-molecule microarray); assay: small molecules binding Wnt5a protein – biophysical, small-molecule microarray, 635/667 nm fluorescence, primary screen (AID 1142); conditions: 635 nm fluorescence, higher = more signal;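 note: fluorescence read at 667 nm with signal to noise per printed feature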
[2] = ATP-based viability of Huh7 replicon cells – cell-based, CellTiter-Glo luminescence, basal, 48 h, cytotoxicity control for HCV replication inhibitor project, primary screen (AID 1143); conditions: higher = more signal, called active from +8 up or from −8 down;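 note: Huh7 hepatoma cells carrying a hepatitis C replication reporter with no stimulus; test concentration not given here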
[3] = Pseudomonas biofilm growth suppression – PAO1 strain, BacTiter-Glo luminescence, LB-PBS, primary screen (AID 1144); conditions: P. aeruginosa PAO1 biofilm, 12 h, higher = more signal
[4] = basal CRE-LacZ reporter activity in PC12 – cell-based, unstimulated, primary screen (AID 1145); conditions: no forskolin, luminescence, 4.5 h, higher = more signal, called active from +8 up or from −8 down
[5] = forskolin-driven CRE-LacZ activity in PC12 – cell-based, CRE-LacZ reporter, forskolin-stimulated, primary screen (AID 1146); conditions: luminescence, 4.5 h, higher = more signal, called active from +8 up or from −8 down;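 note: PC12 cells with 6xCRE LacZ reporter stimulated by forskolin 10 µM; beta-galactosidase reporter signal reflecting CREB driven transcription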
[6] = biological target: Streptavidin (Streptomyces avidinii) (UniProt P22629); assay: compounds binding control protein streptavidin – biophysical, small-molecule microarray, 635/667 nm fluorescence, artefact control for SMM compound annotation, primary screen (AID 1147); conditions: higher = more signal;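 note: signal reflects streptavidin binding to arrayed compounds as a control protein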
[7] = probe aInhba binding on compound microarray – biochemical, small-molecule microarray, 635/667 nm fluorescence, primary screen (AID 1148); conditions: higher = more signal;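 note: score merges 667nm spot fluorescence with signal-to-noise for antibody binding to printed compounds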
[8] = biological target: Torsin-1A (Homo sapiens) (UniProt O14656); assay: TOR1A wild-type binding on microarray – cell lysate, small-molecule microarray, lysate, 635/667 nm, primary screen (AID 1149); conditions: COS7 hTOR1A-WT lysate, 635 nm fluorescence, higher = more signal
[9] = biological target: Torsin-1A (Homo sapiens) (UniProt O14656); assay: torsin A mutant lysate binding on microarrays – cell lysate, small-molecule microarray, COS7 lysate, 635/667 nm fluorescence, primary screen (AID 1150); conditions: COS7 hTOR1A mutant lysate, 635 nm fluorescence, higher = more signal;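 note: score pools 667 nm emission and signal to noise measuring lysate protein binding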
[10] = system: Sonic hedgehog protein (Shh); assay: Sonic hedgehog microarray binding compounds – biochemical, small-molecule microarray, 635/667 nm fluorescence, primary screen (AID 1151); conditions: 635 nm fluorescence, higher = more signal;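 note: Shh protein binding to compounds spotted on small-molecule microarray slides; score combines spot fluorescence intensity with signal-to-noise across triplicate slides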
[11] = optical density shifts of acrAB sulA E. coli – strain DRC41, OD650, 48 h, E. coli filamentation inducer project, primary screen (AID 1152); conditions: higher = more signal, called active from +8 up or from −8 down;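 note: E. coli MC1000 strain DRC41 lacking acrAB efflux pump and sulA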
[12] = probe aLefty1 binding on compound microarray – biochemical, small-molecule microarray, 635/667 nm fluorescence, primary screen (AID 1153); conditions: higher = more signal;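 note: score merges spot fluorescence with signal-to-noise ratio from the scanned slide images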
[13] = plasmodial surface anion channel blockers, osmotic lysis – cell-based, P. falciparum Indochina, OD700, 1 h, primary screen (AID 1154); conditions: P. falciparum Indochina infected RBC osmotic lysis, higher = more signal, called active from +8 up or from −8 down
[14] = plasmodial surface anion channel blockers, osmotic lysis – cell-based, P. falciparum Indochina, OD700, 2 h, primary screen (AID 1155);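 note: lysis reports solute entry through the parasite surface anion channel PSAC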; conditions: P. falciparum Indochina infected erythrocytes, higher = more signal, called active from +8 up or from −8 down
[15] = changes in parasitized red cell lysis, either direction – P. falciparum Indochina, OD700, 3 h, PSAC antagonist project, primary screen (AID 1156); conditions: P. falciparum-infected erythrocytes, osmotic lysis, higher = more signal, called active from +8 up or from −8 down
[16] = plasmodial surface anion channel blockers, osmotic lysis – cell-based, P. falciparum Indochina, OD700, 18 h, primary screen (AID 1157); conditions: P. falciparum Indochina infected erythrocytes, osmotic lysis OD700, 18 h; higher = more signal, called active from +8 up or from −8 down
[17] = S6 kinase pathway phospho-S6 level changes – cell-based, A549, cytoblot, luminescence, serum-stimulated, primary screen (AID 1158); conditions: 5 h, higher = more signal;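 note: serum-stimulated A549 lung adenocarcinoma cells; signal is phosphorylated S6 detected by cytoblot immunostaining with HRP secondary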
[18] = biological target: NADPH oxidase 2 (Homo sapiens) (UniProt P04839); assay: compounds shifting NOX2 Amplex Red fluorescence – cell-based, HEK293-NOX2, PMA-stimulated, NOX inhibitor project, primary screen (AID 1159); conditions: 45 min, higher = more signal, called active from +8 up or from −8 down; note: test concentration not given here
[19] = biological target: NADPH oxidase 4 (Homo sapiens) (UniProt Q9NPH5); assay: compounds shifting NOX4 Amplex Red fluorescence – cell-based, HEK293-NOX4, tetracycline-induced, NOX inhibitor project, primary screen (AID 1160); conditions: HEK293-NOX4, Amplex Red H2O2 fluorescence, 45 min; higher = more signal, called active from +8 up or from −8 down
[20] = biological target: NADPH oxidase 5 (Homo sapiens) (UniProt Q96PH1); assay: compounds shifting NOX5 Amplex Red fluorescence – cell-based, HEK293-NOX5, NOX inhibitor project, primary screen (AID 1161); conditions: HEK293-NOX5, ionomycin, 45 min, higher = more signal
NADPH oxidase 5 (Homo sapiens), sequence (Q96PH1 whole entry, looked up): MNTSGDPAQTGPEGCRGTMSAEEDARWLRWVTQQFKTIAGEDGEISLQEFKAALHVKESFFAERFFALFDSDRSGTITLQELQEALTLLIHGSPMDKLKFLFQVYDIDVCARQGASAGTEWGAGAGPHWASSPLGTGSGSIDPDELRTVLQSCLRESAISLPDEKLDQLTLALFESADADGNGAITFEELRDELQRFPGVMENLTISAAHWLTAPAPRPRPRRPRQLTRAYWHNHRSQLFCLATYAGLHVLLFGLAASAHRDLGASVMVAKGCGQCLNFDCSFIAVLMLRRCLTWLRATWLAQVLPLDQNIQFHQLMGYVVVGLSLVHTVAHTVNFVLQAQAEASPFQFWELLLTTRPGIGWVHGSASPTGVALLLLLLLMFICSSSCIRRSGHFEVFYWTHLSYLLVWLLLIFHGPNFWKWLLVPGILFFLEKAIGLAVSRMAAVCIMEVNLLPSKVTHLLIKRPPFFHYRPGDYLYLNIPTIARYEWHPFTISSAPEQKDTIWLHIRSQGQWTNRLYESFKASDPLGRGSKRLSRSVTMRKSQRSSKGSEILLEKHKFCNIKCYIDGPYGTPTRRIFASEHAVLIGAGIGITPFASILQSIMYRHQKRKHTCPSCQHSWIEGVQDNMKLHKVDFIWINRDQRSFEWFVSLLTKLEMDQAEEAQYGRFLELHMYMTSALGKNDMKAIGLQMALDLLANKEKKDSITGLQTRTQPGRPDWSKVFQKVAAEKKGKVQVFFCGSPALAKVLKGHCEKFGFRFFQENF

Streptavidin (Streptomyces avidinii), sequence (P22629 whole entry, looked up): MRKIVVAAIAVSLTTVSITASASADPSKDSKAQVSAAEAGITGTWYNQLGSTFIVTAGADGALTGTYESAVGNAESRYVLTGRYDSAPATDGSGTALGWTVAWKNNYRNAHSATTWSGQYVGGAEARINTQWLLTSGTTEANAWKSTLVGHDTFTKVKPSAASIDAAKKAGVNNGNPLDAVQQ
NADPH oxidase 4 (Homo sapiens), sequence (Q9NPH5 whole entry, looked up): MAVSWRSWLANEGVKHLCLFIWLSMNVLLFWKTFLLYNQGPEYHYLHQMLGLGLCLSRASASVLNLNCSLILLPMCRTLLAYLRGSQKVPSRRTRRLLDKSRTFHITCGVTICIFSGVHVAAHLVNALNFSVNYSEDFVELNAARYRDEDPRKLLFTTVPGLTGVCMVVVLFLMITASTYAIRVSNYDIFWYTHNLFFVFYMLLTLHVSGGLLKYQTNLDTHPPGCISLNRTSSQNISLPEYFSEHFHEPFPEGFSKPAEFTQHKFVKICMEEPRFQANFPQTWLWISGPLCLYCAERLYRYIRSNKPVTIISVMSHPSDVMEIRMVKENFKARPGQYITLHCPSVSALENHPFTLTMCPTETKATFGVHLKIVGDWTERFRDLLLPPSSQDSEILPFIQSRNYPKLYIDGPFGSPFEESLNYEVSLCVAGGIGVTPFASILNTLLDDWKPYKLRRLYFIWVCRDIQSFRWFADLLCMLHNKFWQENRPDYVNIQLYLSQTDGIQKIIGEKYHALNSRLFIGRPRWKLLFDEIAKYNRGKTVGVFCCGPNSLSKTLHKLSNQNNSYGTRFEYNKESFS
NADPH oxidase 2 (Homo sapiens), sequence (P04839 whole entry, looked up): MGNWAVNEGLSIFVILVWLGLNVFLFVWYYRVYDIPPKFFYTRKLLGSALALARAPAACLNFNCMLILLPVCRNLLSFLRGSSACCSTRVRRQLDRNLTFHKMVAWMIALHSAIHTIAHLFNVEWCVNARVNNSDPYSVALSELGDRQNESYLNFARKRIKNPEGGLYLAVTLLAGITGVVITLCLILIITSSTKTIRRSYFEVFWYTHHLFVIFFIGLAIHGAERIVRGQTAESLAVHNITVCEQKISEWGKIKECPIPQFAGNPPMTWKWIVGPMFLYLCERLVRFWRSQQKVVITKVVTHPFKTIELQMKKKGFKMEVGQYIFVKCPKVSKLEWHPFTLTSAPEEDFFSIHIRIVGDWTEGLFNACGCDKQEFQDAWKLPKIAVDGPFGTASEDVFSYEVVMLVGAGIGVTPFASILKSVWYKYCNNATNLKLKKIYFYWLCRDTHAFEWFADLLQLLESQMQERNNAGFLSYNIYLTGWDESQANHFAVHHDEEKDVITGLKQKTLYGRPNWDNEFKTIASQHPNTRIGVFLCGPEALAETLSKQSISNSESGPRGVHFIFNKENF
Torsin-1A (Homo sapiens), sequence (O14656 whole entry, looked up): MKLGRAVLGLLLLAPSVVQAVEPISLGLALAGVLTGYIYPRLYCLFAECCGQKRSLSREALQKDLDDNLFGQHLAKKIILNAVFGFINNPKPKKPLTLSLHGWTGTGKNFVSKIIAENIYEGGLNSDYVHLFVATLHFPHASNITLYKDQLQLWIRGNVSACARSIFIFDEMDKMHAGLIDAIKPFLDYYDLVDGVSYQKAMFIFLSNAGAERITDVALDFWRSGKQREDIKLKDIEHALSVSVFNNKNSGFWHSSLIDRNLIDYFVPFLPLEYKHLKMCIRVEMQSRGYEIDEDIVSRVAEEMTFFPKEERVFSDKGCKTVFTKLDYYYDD

Row | SMILES | composite z-score [1] | z-score [2] | z-score [3] | z-score [4] | z-score [5] | composite z-score [6] | composite z-score [7] | composite z-score [8] | composite z-score [9] | composite z-score [10] | z-score [11] | composite z-score [12] | z-score [13] | z-score [14] | z-score [15] | z-score [16] | z-score [17] | z-score [18] | z-score [19] | z-score [20]
1 | CC1=C([C@H](O)CCc2ccccc2)[C@H](CO)[C@@H]2C(=O)N(Cc3ccccc3)C(=O)[C@@H]2C1 | 0.079 | -0.932 (inactive) | -1.43 (inactive) | 0.851 (inactive) | -0.425 (inactive) | 0.925 | -0.0451 | -0.0669 | 0.279 | 0.256 | 1.85 (inactive) | -0.147 | 5.86 (inactive) | 0.759 (inactive) | 0.695 (inactive) | 0.5 (inactive) | 0.663 | -0.0572 (inactive) | 0.16 (inactive) | -0.798
2 | O=C1O[C@H](c2ccccc2)[C@H](c2ccccc2)N2[C@H]1[C@@H](C(=O)NC[C@H](O)c1ccccc1)[C@]1(C(=O)Nc3ccc(C#CC4(O)CCCCCC4)cc31)[C@H]2c1ccc(OCCO)cc1 | 0.288 | -5.26 (inactive) | -0.37 (inactive) | -0.231 (inactive) | -0.581 (inactive) | 0.463 | 0.0082 | 0.127 | 0.644 | 0.756 | 3.02 (inactive) | 0.0811 | 3.64 (inactive) | -0.0068 (inactive) | 0.226 (inactive) | -1.03 (inactive) | 2.78 | 2.48 (inactive) | 0.0727 (inactive) | 0.139
3 | C=CCN1C(=O)[C@@]2(Cc3ccccc3)N=C(c3ccc(OCCCO)cc3)O[C@H]2c2ccccc21 | 0.358 | -1.81 (inactive) | 0.294 (inactive) | 1.07 (inactive) | -0.984 (inactive) | 0.653 | 0.346 | 0.238 | 1.56 | 1.28 | 0.0648 (inactive) | 0.48 | 33.3 (active) | 32 (active) | 2.61 (inactive) | 9.79 (active) | -0.586 | -1.87 (inactive) | 0.969 (inactive) | 0.0569
4 | C[C@@H]1NC(=O)[C@H](Cc2ccccc2)NC(=O)[C@@]23C(=O)N[C@@H](Cc4ccccc4)C2[C@H](C)[C@@]2(C)O[C@H]2C3/C=C/C/C=C\CNC1=O (stereo not given in full) | -0.401 | 0.0081 (inactive) | 0.683 (inactive) | 0.125 (inactive) | 0.349 (inactive) | -0.528 | -0.128 | -0.0926 | -0.0686 | 0.596 | -1.13 (inactive) | -0.169 | 1.87 (inactive) | 0.316 (inactive) | 0.134 (inactive) | -0.0643 (inactive) | -0.248 | 0.832 (inactive) | -0.951 (inactive) | 0.906
5 | O=C(NCC(F)(F)F)[C@@H]1c2ccccc2C(=O)N(Cc2ccccc2Cl)[C@H]1c1ccc(CO)cc1 | -0.234 | 0.197 (inactive) | 0.072 (inactive) | 0.414 (inactive) | -0.65 (inactive) | -1.38 | -0.176 | -0.495 | 0.986 | -0.59 | 0.774 (inactive) | -0.27 | 1.88 (inactive) | 0.839 (inactive) | 0.62 (inactive) | 0.157 (inactive) | -0.217 | -0.138 (inactive) | 0.22 (inactive) | -0.0659
6 | CCOC(=O)C[C@H]1[C@H](OC(=O)Cc2ccc3c(c2)OCO3)[C@@H](NC(=O)c2ccc3ccccc3c2)c2cc(OCCCO)ccc2N1C(=O)Cc1ccc(OC)cc1 | -0.0175 | -0.602 (inactive) | -0.0536 (inactive) | 4.83 (inactive) | 0.135 (inactive) | 0.348 | 0.386 | 0.242 | 0.485 | 0.673 | 2.54 (inactive) | -0.0626 | 18 (active) | 2.41 (inactive) | -1.47 (inactive) | -0.15 (inactive) | 2.6 | -0.629 (inactive) | 0.799 (inactive) | 1.08
7 | NC(=O)NCC#Cc1ccc2c(c1)[C@]1(C(=O)N2)[C@H](C(N)=O)[C@H]2C(=O)O[C@H](c3ccccc3)[C@H](c3ccccc3)N2[C@@H]1c1ccccc1OCCO | 0.0902 | 0.463 (inactive) | -0.258 (inactive) | 0.918 (inactive) | -0.447 (inactive) | 0.28 | 0.0091 | 0.247 | 0.396 | 1.18 | -0.925 (inactive) | 0.199 | 2.15 (inactive) | 0.0353 (inactive) | -3.88 (inactive) | -0.146 (inactive) | -0.128 | 2.1 (inactive) | 1 (inactive) | 0.53
8 | O=C1OCCC/C=C\[C@H]2OC34C=CCN(CCN5CCOCC5)C(=O)[C@H]3N(CCCCCO)C(=O)[C@@H]4C12 (stereo not given in full) | -0.498 | 0.305 (inactive) | 1.67 (inactive) | 0.597 (inactive) | 0.515 (inactive) | -0.293 | 0.202 | -1.01 | -0.649 | 0.392 | -0.938 (inactive) | -0.0984 | 1.07 (inactive) | -0.314 (inactive) | -0.566 (inactive) | -0.525 (inactive) | -0.768 | 0.796 (inactive) | -0.109 (inactive) | 1.01

From PubChem BioAssay
